# MmCpn inh: inhibitors of Methanococcus maripaludis chaperonin TRiC (MmCpn) | purified Mm-Cpn ATPase, ADP Transcreener TR-FRET | Potency, µM (series often up to 76.9 µM), for inactives: at the top dose activity, negative = inhibition, usual class: inhibitors | actives 0.031% (n = 330,000) | AID 504842; also: potency is read from the fitted curve at half-maximal effect; nearly all actives have a fitted effect of over 80% in size
#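 ATP (10 uM final) was added to archaeal chaperonin (25 nM final) after 10 min exposure to test compound at 37°C; after 30 min further incubation, ADP was detected by competitive TR-FRET.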
# Sfp PPTase inh: Sfp phosphopantetheinyl transferase inhibition. Q9F4F7. Biochemical Sfp PPTase activity, qHTS. Potency, µM, for the others: largest response in the series, negative = inhibition, usual class: inhibitors. actives 3.5% (n = 310,000). AID 1490;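 also: the enzyme is Sfp with the accession as filed and its product quenches rhodamine fluorescence; potency is read from the fitted curve at half-maximal effect; 0% = enzyme reaction without inhibitor and -100% = no enzyme wells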
#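 Sfp 15 nM + cpd, 15 min RT; start w/ rhodamine-CoA 5 uM, BHQ-2-YbbR 12.5 uM (final); 50 mM Hepes pH 7.6, 10 mM MgCl2, 0.01% NP-40, 0.01% BSA; read 525/598 nm at 0 and 30 min.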
# G9a block: G9a (human) methyltransferase inhibition. Potency, µM (doses to about 102 µM), for the others: top-dose activity, negative = inhibition, hits mostly inhibitors. G9a H3K9 monomethylation, AlphaScreen, 2 h. actives 8.8% (n = 350,000). AID 504332. Q96KQ7; also: potency is read from the fitted curve at half-maximal effect; nearly all actives have a fitted effect of over 75% in size
#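 Enzyme 20 nM + cpd, 15 min RT; add b-H3K9 pep 500 nM / SAM 20 uM; 2 h RT; anti-H3K9me1 Ab 0.5 ug/mL + SA donor / anti-rabbit acceptor beads 20 ug/mL each, 10 min; AlphaScreen read.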
# CCT chaperon mod: cytosolic chaperonin activity modulation | purified chaperonin ATPase assay, HTRF ADP detection, 30 min | activity change, % (test concentration not listed), hits read low | actives 0.3% (n = 360,000) | AID 651819; in the data active = activity change below about -30%
#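 First, chaperonin was dispensed at 40 nM or 20 nM final depending on batch activity. Next, compounds were pinned at 76 uM and ATP added at 10 uM. After 30 min at 37 °C, ADP detection reagents ran 30 min at ambient temperature.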
# VDR inh: vitamin D3 receptor (human) inhibition. VDR-SRC2-3 peptide fluorescence polarization, 2 h. Potency, µM, without a hit: max response, negative = inhibition, usual class: inhibitors. actives 0.93% (n = 400,000); also: potency is read from the fitted curve at half-maximal effect
# Target sequence (P11473 whole entry, looked up): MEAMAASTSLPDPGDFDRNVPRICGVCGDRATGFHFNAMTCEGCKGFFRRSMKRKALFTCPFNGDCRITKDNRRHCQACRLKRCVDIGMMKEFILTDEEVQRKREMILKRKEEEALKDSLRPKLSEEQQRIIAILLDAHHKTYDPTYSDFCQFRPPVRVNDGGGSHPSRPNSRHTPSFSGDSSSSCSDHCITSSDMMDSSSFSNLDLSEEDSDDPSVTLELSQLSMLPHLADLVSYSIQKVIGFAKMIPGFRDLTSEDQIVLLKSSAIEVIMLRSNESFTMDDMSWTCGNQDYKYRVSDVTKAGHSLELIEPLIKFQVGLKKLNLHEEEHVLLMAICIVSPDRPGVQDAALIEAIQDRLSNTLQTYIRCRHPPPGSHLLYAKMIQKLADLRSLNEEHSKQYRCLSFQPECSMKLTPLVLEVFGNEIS
#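 VDR–SRC2-3 interaction, FP format. Cmpds 23 nl via pintool, brief spin, 2 h ambient incubation.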
# PLK1 PBD inh: inhibitors of human PLK1 polo-box domain binding | Plk1 PBD binding of FITC phosphopeptide, fluorescence polarization | AID 720504 | actives 2.8% (n = 360,000) | Potency, µM, for inactives: max response, negative = inhibition, actives largely listed as inhibitors; also: potency is read from the fitted curve at half-maximal effect; series mostly up to about 57 µM; nearly all actives have a fitted effect of over 65% in size
# * = called active by the depositor; u = inconclusive; x = no result given; ! = a repeat was not active; [ ] = dose if it differs, or a comment. Shown are actives, neighbours in structure and some others; about 10% of the full set was active somewhere. Unless noted, calls follow the shape of the dose curve; as a rule, active = well fitted curve in the direction sought with a large enough effect; inconclusive = small, poorly fitted or top-dose-only effect, or another doubt; inactive = no such curve, though single readings can be large; an effect the other way counts as inactive or inconclusive. Unless noted, % is scaled to controls: 0 for no effect and ±100 for the full control effect.
SMILES,MmCpn inh,Sfp PPTase inh,G9a block,CCT chaperon mod,VDR inh,PLK1 PBD inh
CCN(CC)CCN1C(=O)CN=C(c2ccccc2F)c2cc(Cl)ccc21,x,3%,18%[59 µM],x,u,x
CCN1C[C@@]2(OC(=O)c3ccccc3NC(C)=O)CCC(OC)[C@@]34C5CC6C(OC)C[C@@](O)(C(CC23)[C@@H]14)C5(O)C6OC (some centres not stated),x,13%,x,x,18%,x
Cc1ccc(OCC(=O)N2CCN(Cc3ccc(F)cc3)CC2)cc1,x,x,1.3µM*,x,7%,x
CN1/C(=C\C=C2C(=O)NC(=O)NC2=O)C(C)(C)c2ccccc21,0%,10%,18%[59 µM],1,-15%,98%
Cn1cc(C(=O)Cc2ccccc2)c2ccccc21,0%,10%,39%[59 µM],-3,u,27µM*
CC[C@@H](CO)NC(=O)[C@@H]1C=C2c3cccc4c3c(cn4C)C[C@H]2N(C)C1,-21%,-8%,6.3µM*!,1,28µM*!,-12%
COc1ccc(-c2n(-c3ccccn3)c3ccccc3[n+]2-c2ccccn2)cc1,-1%,14%,3.2µM*,-1,-4%,-1%
CCOC(=O)c1c(C)n(Cc2ccco2)c2c1cc(O)c1ccccc12,-3%,u,16µM*,-1,-11%,-4%
CC(C)CN1CCC2(CC1)CCN(C(=O)Oc1ccccc1)CC2,x,20%,-7%[12.7 µM],x,2%,x
CO[C@H]1[C@@H](O)CC(OC2[C@@H](O)CC(OC3[C@@H](O)C[C@H](OC4CC[C@@]5(C)C(CCC6C5CC(O)[C@]5(C)[C@H](C7=CC(=O)OC7)CCC65O)C4)O[C@@H]3C)O[C@@H]2C)O[C@@H]1C (some centres not stated),x,-7%,10%[12.7 µM],x,-2%,x
CC(=O)OC1CCC23C(=O)OC45CCC(C6=CC(=O)OC6)C4(C)CCC2C5CCC3(O)C1 (configuration not stated),x,5%,-31%[2.33 µM],x,6%,x
COc1cc2c(cc1O)C[C@H]1c3c(cc(OC)c(O)c3-2)CCN1C,x,-32%,x,x,x,x
COc1ccc(-n2c(=O)[nH]c3ccccc3c2=O)cc1,-2%,-5%,x,-2,-3%,0%
CC(=O)c1ccc(NC2CC(O)C(O)CO2)cc1 (configuration not stated),-1%,22%,u,0,11%,u
Cc1ccc(-n2c(C)cc(/C=C3/C(=O)NC(=O)N(C)C3=O)c2C)cc1,0%,-17%,u,2,17%,-14%
CN1CCN2c3ccc(N)cc3CC3(C(=O)NC(=O)NC3=O)C2C1 (configuration not stated),-17%,22µM*,18µM*,2,-2%,-6%
C/C=C1\C[C@H](C)[C@@](O)(CO)C(=O)OCC2=CCN3CC[C@@H](OC1=O)[C@@H]23,x,19%,37%[21.5 µM],x,-1%,x
N#C/C(=C/c1ccc(O)c(O)c1)C(N)=S,x,x,7.5µM*,x,40µM*,x
COc1ccc(N2C(=O)NC(=O)/C(=C/c3cccc(OC(=O)c4cccs4)c3)C2=O)cc1Cl,-2%,u,10µM*,1,u,19µM*
CCOP(=S)(OCC)Oc1ncn(-c2ccccc2)n1,x,u,x,x,14µM*,x
Cc1ccccc1CN1CCNCC1,1%,1%,x,-6,29%,0%
CCCCN1C(=O)/C(=C/c2ccc(N3CCCCCC3)cc2)C(=O)NC1=S,0%,-19%,18µM*,x,x,x
CC(Cc1ccc(C(C)(C)C)cc1)CN1CCCCC1 (configuration not stated),x,4%,x,x,7%,x
CC(C)N1CCN(Cc2cccc([N+](=O)[O-])c2)CC1,1%,79µM*,3.5µM*,-2,2%,-7%

# Assay outcomes: PubChem, National Center for Advancing Translational Sciences (NCATS)
